# Reference: the supplement of paper PMC3334620
# Whole data set: some 33,000 sequences, median “E-score (-0.5 to 0.5)” near -0.035, cut for the highest 2% near 0.35. What follows is part of a selection rich in the highest values, with near analogues and random picks from the rest.
# Target: T1, Pdr3 (UniProt P33200)
# T1 sequence: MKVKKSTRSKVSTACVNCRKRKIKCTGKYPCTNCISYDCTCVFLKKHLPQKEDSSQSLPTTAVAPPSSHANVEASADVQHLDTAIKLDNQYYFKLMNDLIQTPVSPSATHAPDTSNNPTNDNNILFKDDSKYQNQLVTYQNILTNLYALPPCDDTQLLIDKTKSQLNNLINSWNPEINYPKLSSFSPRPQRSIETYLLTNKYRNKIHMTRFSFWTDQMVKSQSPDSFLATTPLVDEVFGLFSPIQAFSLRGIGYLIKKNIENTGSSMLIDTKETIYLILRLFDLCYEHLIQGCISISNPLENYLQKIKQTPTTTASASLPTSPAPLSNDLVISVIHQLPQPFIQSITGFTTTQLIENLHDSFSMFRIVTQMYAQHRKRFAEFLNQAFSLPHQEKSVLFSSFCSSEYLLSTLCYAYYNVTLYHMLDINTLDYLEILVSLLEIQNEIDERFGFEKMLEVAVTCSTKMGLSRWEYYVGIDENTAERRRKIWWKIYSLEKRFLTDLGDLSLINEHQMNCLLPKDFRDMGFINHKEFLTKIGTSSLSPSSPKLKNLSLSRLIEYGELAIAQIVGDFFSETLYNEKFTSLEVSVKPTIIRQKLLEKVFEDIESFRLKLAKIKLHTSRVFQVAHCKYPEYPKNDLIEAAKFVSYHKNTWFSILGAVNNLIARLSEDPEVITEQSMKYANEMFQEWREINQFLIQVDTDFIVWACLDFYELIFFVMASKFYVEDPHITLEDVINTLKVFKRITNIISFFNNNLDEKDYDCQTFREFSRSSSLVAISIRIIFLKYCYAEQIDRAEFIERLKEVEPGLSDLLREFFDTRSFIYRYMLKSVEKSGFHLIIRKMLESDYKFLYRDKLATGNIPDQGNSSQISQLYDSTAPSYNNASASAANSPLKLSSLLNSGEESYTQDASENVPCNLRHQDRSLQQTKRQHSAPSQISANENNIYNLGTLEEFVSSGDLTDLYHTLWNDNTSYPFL
# Assay: PBM E-score (8-mer binding enrichment) (E-score (-0.5 to 0.5)); higher = stronger / more preferred TF binding
# Conditions: protein concentration: 200 nM; construct: GST-full length
# Description: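 Universal 'all 10-mer' protein binding microarrays (Agilent AMADID 015681) probed with GST-tagged S. cerevisiae TFs (full-length or DBD) made by in vitro transcription/translation (PURExpress), about 100-200 nM. Bound TF was detected with fluorescent anti-GST. Each ungapped 8-mer (which stands for itself and its reverse complement) is scored by the PBM enrichment score (E-score), a modified Wilcoxon-Mann-Whitney statistic from -0.5 to +0.5, computed with the Universal PBM Analysis Suite. Scale: above 0.35 generally sequence-specific binding.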
row,Sequence,PBM E-score
1,CTTCAGGC,-0.224
2,ACCGTCAA,-0.00477
3,GATCCGGC,0.369
4,GGCGGGAA,0.198
5,CATTCCTA,-0.14
6,TGTCGCAA,-0.0293
7,TCGGATAA,0.307
8,CGGTCTTC,0.123
9,GCGGGACC,0.323
10,AGGTTCCA,-0.018
11,CGCTAAAA,0.00276
12,ACTAAACT,-0.121
13,ACGGGCAC,0.025
14,GGAACGGA,0.431
15,ACGGCACC,-0.0873
16,AAAACCCG,0.319
17,CCCACCGG,0.248
18,AGAGGCAC,-0.154
19,AAACGGTA,0.172
20,CGCCTGCC,-0.0358
21,CATTTGTA,-0.0519
22,AGATTGTC,0.0868

row,Sequence,PBM E-score
1,CTAAGAAG,-0.0671
2,GCCGGGAA,0.304
3,CATGAACG,-0.0457
4,AGGGCCTG,-0.195
5,ATTCCGAG,0.449
6,ACGGACGA,0.304
7,GAACGCAA,0.133
8,AAGACTAC,-0.188
9,GCCGCATA,0.237
10,GGGGAAAC,0.206
11,GTGCGACA,-0.0394
12,AGGGTTAT,-0.0536
13,GACCAATA,-0.0553
14,TCAACGGA,0.359
15,AATCCGCA,0.246
16,CGCTATCC,0.158
17,AGTTCCAC,-0.00065
18,GCGGAAAA,0.397
19,CCGGCGCC,0.37
20,AGGAACTC,0.0544
21,CTCCGGAG,0.476
22,AGACAGTC,-0.0923

row,Sequence,PBM E-score
1,ACCGGGCA,0.102
2,CCGTTCCC,0.253
3,CCGGGGCG,0.374
4,CCCGCAGA,0.235
5,TGGATACA,-0.189
6,GGTATTCA,0.0285
7,GGTCAAAC,0.0507
8,GACGGAGC,0.213
9,ATCCGTGG,0.428
10,ATGGAACG,0.0401
11,CTATCTAA,0.00128
12,AGCCGGTG,0.187
13,CGGATTCA,0.179
14,ATCGGAAC,0.469
15,GGAAGACC,0.202
16,GAGCGGGC,0.113
17,AACCTTTG,-0.165
18,ATCGGATA,0.325
19,ATCCCGCG,0.465
20,GACCCCGA,0.109
21,CCTCAACC,-0.118
22,CTCGCTCC,0.0762

row,Sequence,PBM E-score
1,CCGGGGAC,0.234
2,ATTCCCGG,0.393
3,CTCTCGGA,0.358
4,ACGCTACC,-0.183
5,CCACAGGA,-0.15
6,ATTGCGGA,0.328
7,ACCGTTAG,-0.208
8,CGCCGGCG,0.452
9,CGAGAGGC,-0.119
10,ACTTCCAC,0.0382
11,ATAGCCCG,0.0917
12,AGATCCCC,0.015
13,GAAAGCCC,0.201
14,GCCGCGGC,0.484
15,ATCGACCA,-0.176
16,GCCTGCCC,-0.0411
17,CTGATGCA,0.0307
18,ATGCGAAG,-0.0662
19,AGGGACCG,-0.128
20,CCCGCGAA,0.206
